# Data from PubChem BioAssay AID720648 (The Scripps Research Institute Molecular Screening Center, 2013).
# Among all 370,000 compounds or so, about 3,100 (0.84%) were called active. This is one part of a sample in which actives are shown more often than they occur.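 The calls were made as follows: active = inhibition above the mean of compounds lying between control limits plus 3 SD, set per campaign (cut at about 8.5% in these data); inactive = the rest.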
# Target: Disintegrin and metalloproteinase domain-containing protein 17 (Homo sapiens) (UniProt P78536)
# Sequence (P78536 215-824 limits assumed): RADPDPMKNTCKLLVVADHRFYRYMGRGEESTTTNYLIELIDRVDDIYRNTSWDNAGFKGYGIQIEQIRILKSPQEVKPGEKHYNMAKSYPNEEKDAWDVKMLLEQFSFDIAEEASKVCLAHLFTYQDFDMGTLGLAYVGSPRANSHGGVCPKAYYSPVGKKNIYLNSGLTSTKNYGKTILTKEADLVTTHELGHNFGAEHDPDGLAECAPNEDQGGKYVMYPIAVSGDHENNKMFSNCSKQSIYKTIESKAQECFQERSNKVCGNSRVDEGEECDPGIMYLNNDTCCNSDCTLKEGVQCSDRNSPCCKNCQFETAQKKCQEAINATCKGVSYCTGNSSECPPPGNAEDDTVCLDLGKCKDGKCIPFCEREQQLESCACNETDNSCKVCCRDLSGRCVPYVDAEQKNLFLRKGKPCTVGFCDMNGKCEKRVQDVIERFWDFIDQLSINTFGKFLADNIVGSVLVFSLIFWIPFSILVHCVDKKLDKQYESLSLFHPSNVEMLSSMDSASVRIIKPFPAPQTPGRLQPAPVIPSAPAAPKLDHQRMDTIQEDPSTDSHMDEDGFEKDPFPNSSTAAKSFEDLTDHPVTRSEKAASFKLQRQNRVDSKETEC
# Assay: ADAM17 inhibitors, primary screen, biochemical, QFRET (AID 720648);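 also: 0% = DMSO-only wells as the low control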
# Details: recombinant ADAM17, EDANS/DABCYL FRET peptide cleavage; at 6.95 µM; active compounds read high
row,Structure (SMILES),inhibition
1,CCN(CC)C(=O)CC[C@H]1CC[C@]2(CCCN(Cc3ccc(Cl)cc3)C2)O1,1.61% (inactive)
2,COc1ccc(CSc2nnc(SCC(=O)Nc3ccccc3C(F)(F)F)s2)cc1,1.07% (inactive)
3,CN(C(N)=NC(=O)/C=C/c1ccccc1)C(C#Cc1ccccc1)Cc1ccccc1 (stereo not drawn),0.96% (inactive)
4,O=S1(=O)c2c(cccc2N2CCSCC2)Oc2ccccc2CN1Cc1cn(Cc2ccc(F)cc2)nn1,-0.02% (inactive)
5,C[C@@H]1CN([C@H](C)CO)C(=O)CCCn2nncc2CO[C@@H]1CN(C)C(=O)OCc1ccccc1,-3.01% (inactive)
6,CCOC(=O)[C@]12CCCCC/C=C\1N(Cc1ccc(OC)cc1)C(=O)[C@H]2CC(=O)N1CCOCC1,-0.25% (inactive)
7,COc1ccc(C(=O)NN2C(=O)C3C(c4ccccc4)C=CC(c4ccccc4)C3C2=O)cc1 (stereo not drawn),13.9% (active)
8,CCOC(=O)c1c(Cc2ccc(Cl)cc2)c[nH]c1C,11.1% (active)
9,COc1cc(/C=C/C(=O)n2cnc3ccccc32)cc(OC)c1OC,-11.9% (inactive)
10,C=CCN1C(=O)[C@@H](CC(=O)N2CCN(C(=O)c3ccco3)CC2)[C@]2(C(=O)OC)CCCCC=C12,1.66% (inactive)
11,CCC(CO)Nc1cccc2c1S(=O)(=O)N(Cc1cn(Cc3ccccc3C(F)(F)F)nn1)Cc1ccccc1O2 (stereo not drawn),-3.41% (inactive)
12,CC1Cc2ccccc2N1S(=O)(=O)c1cccc(C(=O)NCC(c2ccco2)N2CCCC2)c1 (stereo not drawn),-2.28% (inactive)
13,CC1(C)C=Cc2c(ccc3c2OC[C@@H](c2ccc(O)cc2O)C3)O1,19.4% (active)
14,O=C(CN1CCCc2ccccc21)NCc1ccc(F)cc1,1.67% (inactive)
15,COc1ccc(Cl)cc1NC(=O)COC(=O)c1ccc(Br)o1,-0.97% (inactive)
16,COc1ccc(F)cc1S(=O)(=O)N1CCCCC1,-4.65% (inactive)
17,O=C(C[C@H]1C(=O)N(c2ccc(F)c(F)c2)C[C@@H]1Cc1ccccc1)Nc1ccccc1,9.24% (active)
18,Cc1cccc([C@@H]2[C@@H]3C(=O)N(Cc4ccccc4)C(=O)[C@@H]3[C@]3(Cc4ccc(Cl)cc4)C(=O)N(c4cccc(Cl)c4)C(=O)N23)c1,1.28% (inactive)
19,O=C(C1CCCN1S(=O)(=O)c1ccccc1)N1CCc2ccccc2C1 (stereo not drawn),1.33% (inactive)
20,COc1cccc(C2CC(c3ccccc3)=NN2S(=O)(=O)c2ccccc2)c1OC (stereo not drawn),14% (active)
21,C#CCN(C[C@@H]1[C@@H](OC(=O)NC2CC2)[C@@H](OC(=O)NC2CC2)Cn2c(=O)ccc(=O)n21)S(=O)(=O)c1ccc(C)cc1,-1.79% (inactive)
22,COc1ccc(-c2ccc(CN3C(CC(C)C)C(=O)N(Cc4cn(CC5CCCCC5)nn4)CCS3(=O)=O)cc2)cn1 (stereo not drawn),3.81% (inactive)
23,NC(c1csc(NC(=O)Nc2cccc(C(F)(F)F)c2)n1)C1CCCCC1 (stereo not drawn),3.01% (inactive)
